Assay [1] is described as follows: small molecules captured by biotinylated probe aFSTL3 – biochemical, small-molecule microarray, fluorescence 635/667, stem cell growth factor project, primary screen (AID 1064).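 Further: measures binding of the biotinylated anti-FSTL3 antibody to printed compounds.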 To be noted: higher = more signal.
Assay [2] is described as follows: binders from COS7 lysate, DM2A8 probe, primary screen, torsin A project, cell lysate, small-molecule microarray, fluorescence 635/667 (AID 1065). To be noted: higher = more signal, COS7 lysate expressing mutant human TOR1A.
Assay [3] is described as follows: small molecules captured by biotinylated probe aFGF2 – biochemical, small-molecule microarray, fluorescence 635/667, stem cell growth factor project, primary screen (AID 1067).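 Further: measures binding of biotinylated aFGF2 protein to printed compounds on slides; z-score merges feature fluorescence and signal-to-noise across triplicate slides.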 The conditions noted are these: higher = more signal.
Assay [4] can be described thus: small molecules captured by biotinylated probe aFGF10 – biochemical, small-molecule microarray, fluorescence 635/667, stem cell growth factor project, primary screen (AID 1071).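 Further: score merges 667 nm spot intensity and signal to noise from triplicate slides.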 The conditions noted are these: higher = more signal.
The target in assay [5] is Neurogenic locus notch homolog protein 2 (Homo sapiens) (UniProt Q04721). Briefly: small molecules binding Notch2 protein – biochemical, small-molecule microarray, 635 nm fluorescence, stem cell growth factors, primary screen (AID 1073). The conditions noted are these: higher = more signal.
For assay [6], the target named is Pro-neuregulin-1, membrane-bound isoform (Homo sapiens) (UniProt Q02297). As to the kind of experiment: small molecules binding neuregulin-1 protein – biochemical, small-molecule microarray, fluorescence 635/667, psychiatric disease protein project, primary screen (AID 1075).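 Further: score combines 667 nm spot fluorescence with signal to noise.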 To be noted: NRG1 binding, 635 nm fluorescence, higher = more signal.
Assay [7] relates to Neuregulin-1 EGF-like domain. As to the kind of experiment: small molecules binding NRG1 EGF domain – biochemical, small-molecule microarray, 635 nm fluorescence, primary screen (AID 1081).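 Further: binding of the protein to compounds printed on small-molecule microarray slides.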 The conditions noted are these: higher = more signal.
Assay [8] in a line: FRG1 expression reporter modulators in myotubes – cell-based, C2C12 myotubes, firefly/Renilla luciferase, luminescence, FRG1 inhibition for FSHD, primary screen (AID 1084). To be noted: FRG1 promoter luciferase, higher = more signal, called active from +8 up or from −8 down.
A short description of assay [9]: small molecules captured by biotinylated probe aFST – biochemical, small-molecule microarray, fluorescence 635/667, stem cell growth factor project, primary screen (AID 1086).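 Further: score merges 667 nm fluorescence with signal-to-noise of each printed compound spot.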 To be noted: higher = more signal.
Assay [10] is described as follows: binders of probe aHhip on microarray, primary screen, stem cell growth factor project, biochemical, small-molecule microarray, fluorescence 635/667 (AID 1087).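 Further: score merges spot fluorescence at 667nm with spot signal to noise ratio.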 The conditions noted are these: higher = more signal.
Assay [11] concerns PRMT1 (protein arginine N-methyltransferase 1). Briefly: small molecules binding arginine methyltransferase PRMT1 – biochemical, small-molecule microarray, 635 nm fluorescence, primary screen (AID 1088).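 Further: binding of Prmt1 protein to compounds spotted on small-molecule microarray slides.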 The conditions noted are these: higher = more signal.
Assay [12] in a line: growth effects on S. cerevisiae YJM789 – YJM789 clinical isolate, OD600, 24 h, basal, primary screen (AID 1089).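 Further: growth of clinical yeast isolate S. cerevisiae YJM 789 seeded 1000 cells per well; test concentration not given here.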 The conditions noted are these: higher = more signal, called active from +8 up or from −8 down.
The nature of assay [13]: S. pombe growth modifiers, basal conditions – strain 972, OD600, 24 h, no modulator, primary screen (AID 1090).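 Further: basal condition with compound alone and no growth modifier present; test concentration not given here.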 The conditions noted are these: S. pombe 972 growth, higher = more signal, called active from +8 up or from −8 down.
The nature of assay [14]: budding yeast growth modifiers under rapamycin – strain BY4716, OD600, 96 h, primary screen (AID 1091). Further: test concentration not given here. The conditions noted are these: S. cerevisiae BY4716 + rapamycin, higher = more signal, called active from +8 up or from −8 down.
Assay [15] deals with Torsin-1A-interacting protein 2 (Homo sapiens) (UniProt Q8NFQ8). As to the kind of experiment: small molecules binding lysate-expressed LULL1 – cell lysate, human LULL1 lysate, 635/667 nm fluorescence, primary screen (AID 1092).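 Further: score merges per-feature 667 nm fluorescence with signal-to-noise.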 The conditions noted are these: small-molecule microarray, hLULL1 lysate binding, 635 nm fluorescence; higher = more signal.
Assay [16] is described as follows: optical density change of DRC41 E. coli – strain DRC41, OD650, 24 h, E. coli filamentation project, primary screen (AID 1093).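 Further: MC1000 strain lacking acrAB efflux and sulA so SOS filamentation is blocked; test concentration not given here.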 To be noted: E. coli DRC41 growth, higher = more signal, called active from +8 up or from −8 down.
The nature of assay [17]: probe aLefty2 binding to arrayed compounds – biochemical, biotinylated probe, 635/667 nm fluorescence, primary screen (AID 1094).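 Further: score merges spot fluorescence near 667 nm with spot signal-to-noise ratio.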 To be noted: small-molecule microarray, higher = more signal.
Assay [18] has as its system Noggin (protein binding on small-molecule microarray). As to the kind of experiment: small molecules binding Noggin protein – biochemical, 635/667 nm fluorescence, primary screen (AID 1095).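 Further: score merges 667 nm feature fluorescence with signal to noise over triplicate slides.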 To be noted: 635 nm fluorescence, higher = more signal.
Assay [19] addresses Neurogenic locus notch homolog protein 3 (Homo sapiens) (UniProt Q9UM47). As to the kind of experiment: small molecules binding NOTCH3 protein – biochemical, 635/667 nm fluorescence, primary screen (AID 1096). To be noted: small-molecule microarray, 635 nm fluorescence, higher = more signal.
The nature of assay [20]: probe aEGFR binding to arrayed compounds – biochemical, biotinylated probe, 635/667 nm fluorescence, primary screen (AID 1097).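 Further: probe is a biotinylated anti-EGFR antibody binding compounds printed on slides; score combines fluorescence near 667 nm and signal to noise of each spot.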 The conditions noted are these: small-molecule microarray, higher = more signal.

Activity calls are given as the source filed them.

Torsin-1A-interacting protein 2 (Homo sapiens), sequence (Q8NFQ8 whole entry, looked up): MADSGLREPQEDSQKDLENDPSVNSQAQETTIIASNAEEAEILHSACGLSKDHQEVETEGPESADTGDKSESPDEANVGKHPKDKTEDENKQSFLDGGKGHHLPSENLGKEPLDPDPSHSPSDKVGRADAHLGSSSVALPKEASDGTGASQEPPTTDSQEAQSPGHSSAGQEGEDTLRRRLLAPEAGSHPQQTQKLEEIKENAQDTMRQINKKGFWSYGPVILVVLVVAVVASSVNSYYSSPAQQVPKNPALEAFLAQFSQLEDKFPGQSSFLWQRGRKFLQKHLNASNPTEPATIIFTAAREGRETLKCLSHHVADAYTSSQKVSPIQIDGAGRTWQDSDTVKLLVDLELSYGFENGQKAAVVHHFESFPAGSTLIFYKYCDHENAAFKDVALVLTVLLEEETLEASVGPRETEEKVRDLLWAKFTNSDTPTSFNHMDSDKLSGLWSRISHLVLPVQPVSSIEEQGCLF
Neurogenic locus notch homolog protein 2 (Homo sapiens), sequence (Q04721 whole entry, looked up, canonical isoform): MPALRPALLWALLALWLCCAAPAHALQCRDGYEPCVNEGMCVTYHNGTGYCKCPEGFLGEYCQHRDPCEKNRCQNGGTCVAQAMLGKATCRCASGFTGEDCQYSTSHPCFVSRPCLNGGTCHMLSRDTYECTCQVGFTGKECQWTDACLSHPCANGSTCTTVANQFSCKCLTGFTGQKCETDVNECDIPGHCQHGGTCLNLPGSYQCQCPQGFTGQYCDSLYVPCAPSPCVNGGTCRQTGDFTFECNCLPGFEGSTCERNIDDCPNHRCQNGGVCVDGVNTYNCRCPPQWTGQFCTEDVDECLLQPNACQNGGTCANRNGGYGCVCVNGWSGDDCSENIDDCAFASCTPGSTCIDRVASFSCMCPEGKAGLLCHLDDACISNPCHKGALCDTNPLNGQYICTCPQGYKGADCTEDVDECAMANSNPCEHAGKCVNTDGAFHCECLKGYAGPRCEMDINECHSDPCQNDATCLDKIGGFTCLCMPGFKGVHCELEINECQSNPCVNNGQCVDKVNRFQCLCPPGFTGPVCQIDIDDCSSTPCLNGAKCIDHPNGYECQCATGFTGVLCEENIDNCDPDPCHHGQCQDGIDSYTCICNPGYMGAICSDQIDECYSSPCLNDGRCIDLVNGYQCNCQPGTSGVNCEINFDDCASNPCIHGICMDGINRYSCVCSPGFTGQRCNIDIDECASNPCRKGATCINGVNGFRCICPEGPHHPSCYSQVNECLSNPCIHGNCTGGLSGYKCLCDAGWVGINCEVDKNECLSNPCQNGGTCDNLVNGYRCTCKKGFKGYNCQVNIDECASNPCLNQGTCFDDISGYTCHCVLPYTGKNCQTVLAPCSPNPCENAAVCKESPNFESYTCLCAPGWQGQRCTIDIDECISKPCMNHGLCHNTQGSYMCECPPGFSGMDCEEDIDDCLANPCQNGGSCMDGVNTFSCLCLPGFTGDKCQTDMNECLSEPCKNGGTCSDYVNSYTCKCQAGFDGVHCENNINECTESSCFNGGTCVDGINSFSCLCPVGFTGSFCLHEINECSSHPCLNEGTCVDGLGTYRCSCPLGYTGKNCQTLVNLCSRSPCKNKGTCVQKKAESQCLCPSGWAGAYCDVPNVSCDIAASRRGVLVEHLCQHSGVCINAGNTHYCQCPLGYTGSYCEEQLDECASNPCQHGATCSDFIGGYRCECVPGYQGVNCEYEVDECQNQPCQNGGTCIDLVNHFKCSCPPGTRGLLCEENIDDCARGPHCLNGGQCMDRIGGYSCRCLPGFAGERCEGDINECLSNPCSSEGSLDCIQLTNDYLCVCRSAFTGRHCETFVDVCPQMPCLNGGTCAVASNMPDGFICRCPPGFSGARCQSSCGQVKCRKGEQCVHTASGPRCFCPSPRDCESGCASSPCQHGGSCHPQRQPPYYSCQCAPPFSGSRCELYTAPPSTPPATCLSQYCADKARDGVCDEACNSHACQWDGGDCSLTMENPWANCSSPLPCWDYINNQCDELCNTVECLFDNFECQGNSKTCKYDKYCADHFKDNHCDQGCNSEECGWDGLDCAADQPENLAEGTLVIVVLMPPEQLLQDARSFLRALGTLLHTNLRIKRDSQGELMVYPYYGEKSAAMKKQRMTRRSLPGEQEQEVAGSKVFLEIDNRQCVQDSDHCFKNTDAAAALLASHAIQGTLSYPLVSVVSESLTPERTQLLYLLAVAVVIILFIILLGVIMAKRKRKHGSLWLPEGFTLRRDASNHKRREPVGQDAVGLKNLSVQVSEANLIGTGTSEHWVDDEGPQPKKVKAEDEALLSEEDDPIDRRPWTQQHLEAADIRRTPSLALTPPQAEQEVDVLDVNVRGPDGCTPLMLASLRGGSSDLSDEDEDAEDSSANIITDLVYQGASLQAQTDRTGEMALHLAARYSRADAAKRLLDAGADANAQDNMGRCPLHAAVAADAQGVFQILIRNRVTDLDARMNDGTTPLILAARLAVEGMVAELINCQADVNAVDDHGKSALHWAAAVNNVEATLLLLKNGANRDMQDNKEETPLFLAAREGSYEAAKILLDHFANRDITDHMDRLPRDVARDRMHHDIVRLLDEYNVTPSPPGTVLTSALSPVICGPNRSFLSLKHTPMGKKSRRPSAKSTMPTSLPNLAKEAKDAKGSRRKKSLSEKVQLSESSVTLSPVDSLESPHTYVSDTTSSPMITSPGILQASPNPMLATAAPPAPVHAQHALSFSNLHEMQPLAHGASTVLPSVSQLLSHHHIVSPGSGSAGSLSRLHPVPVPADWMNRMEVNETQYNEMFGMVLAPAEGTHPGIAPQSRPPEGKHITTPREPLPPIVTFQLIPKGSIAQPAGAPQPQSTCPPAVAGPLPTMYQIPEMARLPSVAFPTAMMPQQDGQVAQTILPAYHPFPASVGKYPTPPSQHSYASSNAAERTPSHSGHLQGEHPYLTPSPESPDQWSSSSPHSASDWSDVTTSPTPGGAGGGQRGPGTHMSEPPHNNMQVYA
Pro-neuregulin-1, membrane-bound isoform (Homo sapiens), sequence (Q02297 whole entry, looked up, the tested form may be a part, canonical isoform): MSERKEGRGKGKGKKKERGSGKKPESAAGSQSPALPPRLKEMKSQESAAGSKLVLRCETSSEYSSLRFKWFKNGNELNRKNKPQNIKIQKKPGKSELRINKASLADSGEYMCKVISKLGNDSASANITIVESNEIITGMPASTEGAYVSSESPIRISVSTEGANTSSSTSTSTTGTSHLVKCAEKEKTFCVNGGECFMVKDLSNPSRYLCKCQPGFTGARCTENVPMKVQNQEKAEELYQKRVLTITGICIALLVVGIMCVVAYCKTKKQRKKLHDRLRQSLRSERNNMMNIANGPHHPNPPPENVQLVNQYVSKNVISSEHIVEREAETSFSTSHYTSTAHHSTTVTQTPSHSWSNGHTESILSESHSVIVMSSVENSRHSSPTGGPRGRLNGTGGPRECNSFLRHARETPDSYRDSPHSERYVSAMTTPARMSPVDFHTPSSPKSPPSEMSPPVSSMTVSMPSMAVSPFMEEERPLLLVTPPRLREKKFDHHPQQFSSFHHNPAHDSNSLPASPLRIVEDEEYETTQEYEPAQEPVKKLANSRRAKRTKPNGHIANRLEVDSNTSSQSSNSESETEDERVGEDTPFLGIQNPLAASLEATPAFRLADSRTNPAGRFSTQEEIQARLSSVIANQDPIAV

On to `CC(C)=CCCC(C)=CCON=C1C[C@@H](O)[C@@H](O)[C@@H]2[C@@H]3C(=O)N(Cc4ccc5c(c4)OCO5)C(=O)[C@@H]3CC[C@H]12`, for which the composite z-score in [1] is -0.386; in [2], -0.203; in assay [3], -0.0687; in assay [4], 0.584; in [5], 1.18; in [6], 0.78. Also, the composite z-score is 0.615 in assay [7]; 0.416 in [9]; -0.272 in assay [10]; 1.44 in assay [11]; 1.93 in [15]; -0.166 in assay [17]. Besides, the figures for the composite z-score in assay [18], in assay [19] and in assay [20] were 0.564, 0.907 and -0.0271, respectively. The z-score in assay [8] is 0.34 (inactive); in assay [12], 0.329 (inactive); in [13], 0.197 (inactive); in assay [14] it was -0.251 (inactive); in assay [16], 0.103 (inactive).
On to `C=CCOCC1CN2[C@@H](CC[C@@H](C)[C@@H]2c2ccc(Br)cc2)C(=O)O1` (stereo not given in full), for which the composite z-score was -0.155 in [1]; 0.0527 in assay [2]; -0.16 in [3]; -0.204 in assay [4]; -0.619 in assay [5]; -0.391 in [6]. Also, the composite z-score was -0.479 in assay [7]; -0.546 in assay [9]; -0.0994 in assay [10]; -0.149 in [11]; -0.581 in [15]; -0.296 in [17]. The composite z-score is 0.167 in assay [18], -0.405 in assay [19] and -0.0953 in assay [20]. The z-score in assay [8] was -0.0613 (inactive); in [12], -0.349 (inactive); in assay [13], -0.592 (inactive); in assay [14], 0.338 (inactive); in assay [16], 0.415 (inactive).
With `CC(C)CON=C1C[C@@H](O)[C@@H](O)[C@@H]2[C@@H]3C(=O)N(Cc4ccc5c(c4)OCO5)C(=O)[C@@H]3CC[C@@H]12`, the composite z-score was -0.345 in assay [1]; -0.142 in assay [2]; 0.0138 in assay [3]; 0.11 in assay [4]; -0.0138 in assay [5]; 0.474 in [6]. For the same compound, the composite z-score in assay [7] is 0.814; in assay [9] it was -0.141; in [10], 0.0659; in [11], 0.731; in [15], 1.69; in [17], -0.195. Further, the composite z-score in [18] was 0.697; in [19], -0.173; in assay [20], -0.192. Besides, the z-score was -0.197 (inactive) in assay [8]; -0.12 (inactive) in assay [12]; 0.54 (inactive) in assay [13]; -0.409 (inactive) in [14]; -0.38 (inactive) in [16].
As for `CO[C@@H](C1CCCCC1)[C@@H](C)[C@H](OCc1cccc(Br)c1)[C@@H](C)CO`, the composite z-score in [1] is -0.284; in assay [2], -0.0003; in assay [3], -0.0909; in assay [4], 0.179; in assay [5] it was -0.0552; in assay [6], -0.194. Moreover, the composite z-score was -0.511 in assay [7]; 0.306 in assay [9]; -0.0173 in assay [10]; 0.0812 in assay [11]; 0.366 in assay [15]; -0.181 in assay [17]. The composite z-score was 0.307 in assay [18], 0.322 in assay [19] and -0.0549 in assay [20]. Moreover, the z-score is 2.57 (inactive) in assay [8]; -0.407 (inactive) in [12]; -16.4 (active) in assay [13]; -1.11 (inactive) in assay [14]; 0.114 (inactive) in assay [16].
As to `CC(CCN1CCCc2nc(C)c(C)cc21)=NO[C@H](C)c1cn([C@@H]2COC[C@H]2O)nn1`, the composite z-score in assay [1] was -0.396; in [2], 1.37; in assay [3] it was -0.0788; in assay [4], 0.359; in [5], 0.6; in [6], 0.0261. Also, the composite z-score in [7] was 1.17; in [9], 0.3; in [10], -0.195; in assay [11], 1.16; in assay [15], 0.788; in [17] it was 0.13. The composite z-score in assay [18] was determined as 0.566; in assay [19] it was 0.676; in [20] it was 0.187. In addition, the z-score in assay [8] is 0.59 (inactive); in [12], 1.17 (inactive); in assay [13], 1.12 (inactive); in [14], 0.468 (inactive); in assay [16], 1.24 (inactive).
